Sampled rows, rich in hits. Any-hit rate of the full collection: about 3.3%.
PLK1 PBD block: inhibitors of human PLK1 polo-box domain binding; Potency, µM, inactives show max response, negative = inhibition, most hits filed as inhibitors; actives 2.8% (n = 360,000); Plk1 PBD binding of FITC phosphopeptide, fluorescence polarization; note: potency is the fitted concentration of half-maximal effect; series mostly up to about 57 µM; nearly all actives have a fitted effect of over 65% in size
Target sequence (P53350 whole entry, looked up, the tested form may be a part): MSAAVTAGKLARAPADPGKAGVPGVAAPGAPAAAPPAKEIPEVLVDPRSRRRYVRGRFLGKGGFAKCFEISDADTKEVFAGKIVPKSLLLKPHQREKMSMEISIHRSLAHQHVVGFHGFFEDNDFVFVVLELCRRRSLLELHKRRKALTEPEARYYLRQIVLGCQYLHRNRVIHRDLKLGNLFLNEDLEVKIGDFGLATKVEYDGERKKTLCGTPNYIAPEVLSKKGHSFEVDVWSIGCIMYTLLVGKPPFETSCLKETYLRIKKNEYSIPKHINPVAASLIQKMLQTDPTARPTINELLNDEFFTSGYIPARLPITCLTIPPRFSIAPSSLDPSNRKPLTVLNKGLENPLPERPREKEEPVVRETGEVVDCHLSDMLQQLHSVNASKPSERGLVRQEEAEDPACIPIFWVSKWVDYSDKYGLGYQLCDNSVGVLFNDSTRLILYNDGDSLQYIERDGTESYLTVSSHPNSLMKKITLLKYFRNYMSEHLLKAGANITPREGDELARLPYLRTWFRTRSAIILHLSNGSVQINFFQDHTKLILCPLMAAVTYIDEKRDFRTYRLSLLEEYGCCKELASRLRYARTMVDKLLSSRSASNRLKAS
WRN helicase inh: inhibitors of human WRN helicase. Q14191. WRN helicase unwinding, fluorescent forked duplex, kinetic. Potency, µM (doses to about 114 µM), inactives show at the top dose activity change, negative = inhibition, hits mostly inhibitors. actives 0.46% (n = 360,000). AID 651768; note: potency is the fitted concentration of half-maximal effect; nearly all actives have a fitted effect of over 55% in size
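WRN at 20 nM final was preincubated with compound for 15 min at room temperature; reaction started with 100 nM forked duplex oligonucleotide carrying fluorophore and quencher plus 2 mM ATP (final). Unwinding followed kinetically by red fluorescence (ex 525/em 598 nm).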
PI5P4K alpha inh: PI5P4K alpha (human) kinase inhibition. max response, %. actives 1.2% (n = 330,000). PI5P4Kalpha enzyme, ADP-Glo luminescence, 60 min; active compounds read low. P48426; active = max response of -50% or lower; inconclusive = between -30% and -50%; inactive = -30% or higher; note: value at the top dose of about 77 µM
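Controls without substrate or without enzyme flank wells where PI5P4Kalpha converts substrate using 5 microM ATP (final). Incubation lasts 60 minutes at room temperature; ADP formed is read by ADP-Glo luminescence.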
USP2a inh: USP2a (human) protease inhibition; O75604; AID 463254; actives 0.01% (n = 330,000); Potency, µM (series often up to 38.3 µM), for inactives: at the highest dose activity change, negative = inhibition, most hits filed as inhibitors; USP2 core, Ub-CHOP2 coupled fluorogenic reporter, 485/531;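 note: potency is the fitted concentration of half-maximal effect; plate controls were DMSO wells for no effect and full inhibition by NEM control for full effect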
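USP2 core (10nM final) preincubated 30min RT with compound in 20mM Tris-HCl pH 8.0, 2mM CaCl2, 2mM beta-mercaptoethanol, 0.05% CHAPS; 25nM Ub-CHOP2 plus 25nM reporter substrate added, fluorescence (Ex485/Em531) read after 60min.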
USP1-UAF1 inh: blocks the human USP1/UAF1 deubiquitinase complex; AID 743255; Potency, µM (series often up to 57.1 µM), without a hit: at the highest dose activity change, negative = inhibition, actives largely listed as inhibitors; actives 0.23% (n = 390,000); O94782; recombinant USP1/UAF1, Ub-Rhodamine cleavage fluorescence; note: potency is the fitted concentration of half-maximal effect; nearly all actives have a fitted effect of over 60% in size
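Step one: compound is pinned into 1nM USP1/UAF1 in HEPES pH 7.8 buffer with TCEP. Step two: 15 min room-temperature incubation. Step three: Ub-Rho (150nM final) starts cleavage, tracked by fluorescence over six one-minute reads.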
* = called active by the depositor; i = inactive; ? = inconclusive; . = not tested or not shown; [ ] = another dose, or the depositor's remark. Unless noted, calls come from the whole dose curve; as a rule, active = well fitted curve in the direction sought with a large enough effect; inconclusive = small, poorly fitted or top-dose-only effect, or another doubt; inactive = no such curve, though single readings can be large; an effect the other way counts as inactive or inconclusive. Unless noted, % is set by controls: 0 for no effect and ±100 for the full control effect.

SMILES	PLK1 PBD block	WRN helicase inh	PI5P4K alpha inh	USP2a inh	USP1-UAF1 inh
CCN(C(=O)CSc1nc2ccccc2n1CC(=O)Nc1ccccc1C)c1ccccc1	.	.	.	.	-18.0%
O=CNc1cc(-c2cccc(O)c2)cn2c(-c3ccc(F)cc3)cnc12	-17.6%	-15.5%	-72.3*	.	.
FC(F)(F)c1cccc(NC(=S)NNC(=S)Nc2ccc(Cl)cc2)c1	.	.	.	-7.3%	.
COc1ccc(S(=O)(=O)N2CCOCC2)cc1NC(=O)Cc1ccc(Cl)c(Cl)c1	1.5%	-12.9%	5.4	-6.8%	-24.1%
COC(=O)CCC(=O)N(CCN(C(=O)CCC(=O)OC)c1ccccc1)c1ccccc1	-13.0%	-23.3%	2.5	-1.3%	-17.4%
O=C(Cc1ccc([N+](=O)[O-])cc1)N1N=C(c2ccncc2)CC1(O)C(F)(F)F (stereo unspecified)	26.7µM*	-3.4%	?	0.5%	-21.3%
O=C(CS(=O)(=O)c1ccccc1)c1cc2cc(F)ccc2oc1=O	15µM*	-19.9%	2.4	1.6%	-24.3%
COc1ccc(CCNC(=O)c2cc(S(=O)(=O)N(C)c3ccccc3)ccc2Cl)cc1	15µM*	-17.4%	3.7	3.6%	-23.0%
COc1ccc(C(=O)NC2(C(F)(F)F)NC(=O)N(CCCc3ccccc3)C2=O)cc1OC (stereo unspecified)	26.7µM*	-2.7%	1.4	2.0%	0.2%
Cc1ccc(C)c(NC(=O)Cn2cc(S(=O)(=O)N3CCCC3)c(S(=O)(=O)N3CCCC3)c2)c1	.	.	.	.	-8.0%
CCCC(=O)NCc1nc2cccnc2n1Cc1ccc(F)cc1	.	.	.	.	-14.4%
CN1C(C(=O)c2ccccc2)=C(NC(=O)c2ccccc2Br)c2ccccc2S1(=O)=O	.	.	.	.	-7.1%
COc1cccc(NC(=O)CSc2nc3c(oc4ccccc43)c(=O)n2Cc2ccco2)c1	.	.	.	.	-17.2%
COc1ccc(-n2cc(C(=O)N(C)c3cc(C)ccc3OC)c3ccccc3c2=O)cc1	.	.	.	.	10.6%
CCCc1ccc(C2=Nn3c(nnc3C(C)C)SC2)cc1	10.6µM*	-13.9%	-18.4	-0.4%	?
CC(=O)c1sc(=S)n(-c2ccc(Cl)cc2)c1C	16.8µM*	10.4%	-11.0	3.0%	-13.6%
COc1ccc(-c2ccc(CNc3ccc4[nH]c(=O)[nH]c4c3)o2)cc1Cl	.	.	.	.	-12.8%
CNc1nc(C)c([N+](=O)[O-])c(Nc2ccc(OC)cc2)n1	11.9µM*	9.7%	-27.2	-4.7%	-13.7%
COc1ccc(OC)c(C2=NS(=O)(=O)N(C)C(C(=O)Nc3ccc(F)cc3F)=C2)c1	29.9µM*	-5.0%	-1.3	-0.3%	-24.6%
CC(=O)c1c(C)[nH]c(C(=O)/C(C#N)=C/c2cccc(C)c2)c1C	5.97µM*	6.8%	-4.5	-2.3%	?
COc1ccc(OC)c(NC(=O)CCN2CC(C)CC(C)C2)c1 (stereo unspecified)	23.8µM*	11.3%	0.0	-0.4%	-14.2%
CCC(C)NC(=O)c1sc2nc3n(c(=O)c2c1C)CCC3 (stereo unspecified)	.	.	.	.	-17.3%
O=C(CSc1nnc(COc2ccccc2Cl)o1)NC(=O)NCc1ccco1	-19.1%	-7.7%[11.6 µM]	-74.8*	1.9%	2.8%
COc1ccc(CCNC(=O)C2CCN(C(=O)c3ccc(Br)cc3)CC2)cc1	26.7µM*	1.5%	-7.3	-0.9%	-14.9%
COc1cccc(-n2ccn(CC(=O)c3ccc(F)cc3)c(=O)c2=O)c1	.	.	.	.	-6.6%
SMILES	PLK1 PBD block	WRN helicase inh	PI5P4K alpha inh	USP2a inh	USP1-UAF1 inh
CCOc1cc(C2CC(=O)N3CN(C4CCCCC4)CSC3=C2C#N)ccc1O (stereo unspecified)	10.6µM*	6.3%	-60.5*	0.8%	?
COc1ccc(-c2noc(N3CCC(C(=O)N(C)c4cc(Cl)ccc4OC)CC3)n2)cc1	.	.	.	.	-19.1%
CCOC(=O)C(C)Sc1nc2c(c(=O)[nH]c(=O)n2C)n1Cc1ccc(Cl)cc1 (stereo unspecified)	21.2µM*	-3.8%	-7.4	3.6%	-30.7%
Cc1cccc(NC(=O)CSc2nc3c([nH]c4ccccc43)c(=O)n2-c2ccc(F)cc2)c1C	.	.	.	.	13.1%
Cc1cccc(NC(=O)CCS(=O)(=O)c2ccc3c(c2)NC(=O)CS3)n1	29.9µM*	8.1%	-11.9	4.9%	-25.8%
O=C(O)/C=C/c1ccc([N+](=O)[O-])o1	?	-25.2%	-10.6	4.9%	-5.5%
CCSc1nnc(NC(=O)C(C(F)(F)F)C(F)(F)F)s1	13.4µM*	-14.6%	.	1.2%	-13.7%
O=C(O)c1cccnc1SCc1cn2cc(Br)ccc2n1	11.9µM*	2.0%[57.1 µM]	-28.0	0.4%	-12.8%
Cc1cc(C)nc(SC2=CS(=O)(=O)c3ccccc32)n1	-19.1%	-0.9%	-4.0	-4.6%	-17.4%
O=C(NN1CCOCC1)c1ccc(Br)s1	-13.1%	-0.4%	-0.3	0.0%	-12.6%
CCOC(=O)c1cnc2ccc(OC)cc2c1Nc1ccc(N2CCN(C)CC2)cc1	6.7µM*	2.1%	11.7	-1.1%	i
O=C(CSc1nc2ccccc2s1)NCc1cc([N+](=O)[O-])ccc1O	18.9µM*	-14.1%	-25.2	-1.0%	19.7%
CC(C)n1c2ccccc2c2nnc(SCC(=O)Nc3ccccc3C(=O)O)nc21	26.7µM*	-9.0%[57.1 µM]	-15.3	-3.2%	-21.3%
COc1ccccc1NC(=O)c1cc2c([nH]c1=O)CC(C)(C)CC2=O	.	.	.	.	2.0%
O=C(CCN1CCCCC1)Nc1cccc(Cl)c1	26.7µM*	6.1%	-7.8	2.2%	-16.8%
Cc1ccc(S(=O)(=O)Oc2ccccc2/C=C2/SC(=O)NC2=O)cc1	-16.0%	-3.4%	6.3	1.3%	-10.5%
COc1cccc(N2CCN(C(=O)c3ccc(CS(=O)c4cccc(Cl)c4)o3)CC2)c1 (stereo unspecified)	.	.	.	.	-16.3%
O=C(Nc1cccc(Cl)c1)N1CCN2C(=O)c3ccccc3C12c1ccccc1 (stereo unspecified)	11.9µM*	-2.1%	-23.7	-6.6%	-23.7%
CN(C)/C=N/c1nc2nccc(-c3ccc(F)cc3)n2n1	-14.8%	-9.4%	8.7	-4.1%	-5.2%
COc1ccc(C(=O)/C=C/c2ccc(N(C)C)cc2)c(OC)c1	49.5%	-15.3%	6.6	?	22.4µM*
COc1cc(OC)c(OC)cc1CNCCNC(=O)c1ccco1	-7.3%	?	-10.5	1.5%	-9.6%
CC1(C)CC(=O)C2=C(C1)OC(N)=C(C#N)C2C#Cc1ccccc1 (stereo unspecified)	10.6µM*	-10.9%[57.1 µM]	1.8	-0.3%	-14.6%
CCOc1ccccc1-n1nnc(-c2nc(-c3ccccc3C)no2)c1C	.	.	.	.	-12.1%
O=C(O)CSc1c(-c2ccccc2)c2cc(Cl)ccc2[nH]c1=O	-24.3%	-12.0%	?	-0.5%	-17.1%
